40 compounds from PubChem BioAssay (Tox21) can be followed below.

Records with an inconclusive call do not appear. Activity calls are given as the source filed them. Calls follow the shape of the dose curve; as a rule, active = well fitted activation curve with a large enough effect in the signal ratio in the repeat runs (not every such curve was filed as active); inconclusive = weak or mixed curves, or effect the other way; inactive = no such curve, though single readings can be large or run the other way; the % refers to the signal ratio.
% is scaled to controls: 0 for no effect and ±100 for the full control effect.

Glucocorticoid receptor (Homo sapiens), sequence (P04150 whole entry, looked up): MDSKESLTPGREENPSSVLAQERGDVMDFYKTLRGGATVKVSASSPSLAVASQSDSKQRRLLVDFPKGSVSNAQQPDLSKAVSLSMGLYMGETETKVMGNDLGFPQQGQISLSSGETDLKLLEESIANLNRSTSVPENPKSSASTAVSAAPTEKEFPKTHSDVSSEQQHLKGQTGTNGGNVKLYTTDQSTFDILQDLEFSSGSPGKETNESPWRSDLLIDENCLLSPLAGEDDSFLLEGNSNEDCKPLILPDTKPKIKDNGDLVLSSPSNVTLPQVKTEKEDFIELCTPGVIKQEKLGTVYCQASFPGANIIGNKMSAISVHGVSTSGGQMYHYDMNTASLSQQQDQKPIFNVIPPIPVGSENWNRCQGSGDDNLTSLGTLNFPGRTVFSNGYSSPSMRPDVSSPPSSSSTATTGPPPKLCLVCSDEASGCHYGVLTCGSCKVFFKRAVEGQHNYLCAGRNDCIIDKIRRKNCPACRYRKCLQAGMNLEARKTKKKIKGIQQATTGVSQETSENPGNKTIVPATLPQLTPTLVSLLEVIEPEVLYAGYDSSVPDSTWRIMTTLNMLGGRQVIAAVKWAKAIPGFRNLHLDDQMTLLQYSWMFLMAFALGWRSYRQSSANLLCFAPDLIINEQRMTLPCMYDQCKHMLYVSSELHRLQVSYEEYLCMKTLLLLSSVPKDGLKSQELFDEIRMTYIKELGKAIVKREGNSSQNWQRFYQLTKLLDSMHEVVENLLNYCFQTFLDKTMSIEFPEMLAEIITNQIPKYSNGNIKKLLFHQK

This test has as its target Glucocorticoid receptor (Homo sapiens) (UniProt P04150). As to the kind of experiment: qHTS assay to identify small molecule agonists of the glucocorticoid receptor (GR) signaling pathway (AID 720691). To be noted: GR-bla HeLa, beta-lactamase reporter ratio, 18 h; series mostly up to 62.4 µM; activation: at the top concentration. From the text: U.S. Tox21 Program National Center for Advancing Translational Sciences [NCATS] NIH Chemical Genomics Center [NCGC] U.S. Environmental Protection Agency [EPA] National Institutes of Environmental Health Sciences [NIEHS] National Toxicology Program [NTP] U.S. Food and Drug Administration [FDA] Tox21 Assay Overview: The Glucocorticoid receptor (GR) is one of the members of the nuclear receptor family of ligand-dependent transcription factors. GR plays a critical role in carbohydrate, protein and lipid metabolisms and programmed cell death. CellSensor GR-bla HeLa cell line (Invitrogen) contains a beta-lactamase reporter gene under the control of the glucocorticoid response element stably integrated into HeLa cells, a cervical cancer cell line that expresses glucocorticoid receptor. The activation of the reporter gene under culture conditions can be detected by fluorescence intensity. This cell line has been used to screen the Tox21 10K compound library and to identify the compounds that activate the GR signaling.
Tox21 Assay Protocol Summary: The GR-bla HeLa cells were dispensed at 1500 cells/6 ul/well in 1536-well black wall/clear bottom plates using a Multidrop Combi (ThermoFisher Scientific, Waltham, MA) dispenser. After the assay plates were incubated at a 37 C/5% CO2 incubator for 4 hours, 23 nL of compounds dissolved in DMSO, positive controls or DMSO only was transferred to the assay plate by a pintool station (Kalypsys, San Diego, CA). The plates were incubated at 37 C for 18 hours. After 1 uL of LiveBLAzerTM B/G FRET substrate was added using a Flying Reagent Dispenser (Aurora Discovery, San Diego, CA), the plates were incubated at room temperature for 2 hours, and fluorescence intensity was measured by an Envision plate reader (PerkinElmer, Shelton, CT).
On the technique in general: Quantitative high-throughput screening tests each substance at several concentrations.
Take `C=CC1CO1` (stereo not given): the “activation” value was 0.0674% [at 79.2 µM] (inactive).

`CCC(=O)c1ccc2c(c1)N(CCCN(C)C)c1ccccc1S2`: the “activation” value was -9.73% (inactive).

For the compound `CC(C)C(=O)OCC(C)(C)C(O)C(C)C` (stereo not given), the “activation” value is -0.035% [at 79.2 µM] (inactive).

For `CCN[C@H]1CN(CCCOC)S(=O)(=O)c2sc(S(N)(=O)=O)cc21`, the “activation” value was 0.298% [at 29.2 µM] (inactive).

`CCCCOc1cc(C(=O)NCCN(CC)CC)c2ccccc2n1`: the “activation” value is -2.42% [at 29.2 µM] (inactive).

For `O=C(O)CN(CCN(CC(=O)O)CC(=O)O)CCN(CC(=O)O)CC(=O)O`, the “activation” value was 2.77% (inactive).

On to `Cc1ccc([N+](=O)[O-])c(N)c1`, for which the “activation” value is -2.81% (inactive).

Turning to `Oc1ccccc1C=NCc1ccccc1`, the “activation” value was 0.784% (inactive).

In the case of `O=c1[nH]c(=O)n([C@H]2C[C@H](O)[C@@H](CO)O2)cc1C(F)(F)F`, the “activation” value was 0.266% (inactive).

Regarding `OC[C@H]1O[C@@H](O[C@H]2[C@H](O)[C@@H](O)[C@H](O)O[C@@H]2CO)[C@H](O)[C@@H](O)[C@H]1O`, the “activation” value was -0.789% (inactive).

For `COc1ccc2nc(NC(=O)Nc3ccccc3)sc2c1`, the “activation” value is -4.53% (inactive).

Turning to `ClC(Cl)Cl`, the Potency entry was “inactive”.

As for `CN1CCN(c2c(F)cc3c(=O)c(C(=O)O)cn4c3c2SCC4)CC1`, the “activation” value was 0.0129% (inactive).

For `Cc1cc2nc(N)sc2cc1C`, the “activation” value is -10.3% [at 79.2 µM] (inactive).

As to `CC1(O)CSC(C)(O)CS1` (stereo not given), the “activation” value is -2.78% (inactive).

For `CC(C)(C)c1cccc(O)c1`, the “activation” value was -0.614% (inactive).

On to `OCC(CBr)(CBr)CBr`, for which the “activation” value was -5.47% (inactive).

As for `O=C1Nc2ccc([N+](=O)[O-])cc2C1=O`, the “activation” value was 0.606% (inactive).

Take `CCCCCCCCCCCCCCCCOP(=O)([O-])OCC[N+](C)(C)C`: the “activation” value is -5.27% (inactive).

With `O=C1CCCc2ccccc21`, the “activation” value was -2.42% [at 79.2 µM] (inactive).

Take `Cc1cc(S(=O)(=O)O)c(N)cc1Cl`: the “activation” value is -2.91% [at 79.2 µM] (inactive).

For `CS(=O)(=O)c1ccc([C@@H](O)[C@@H](CF)NC(=O)C(Cl)Cl)cc1`, the “activation” value was 1.77% [at 29.2 µM] (inactive).

Consider `CC(C)NCC(O)COc1ccc(CCOCC2CC2)cc1` (stereo not given), for which the “activation” value is -0.661% (inactive).

`CCOC(=O)CS`: the “activation” value was -0.553% [at 79.2 µM] (inactive).

For `CC(C)c1ccccc1`, the “activation” value is -3.06% [at 79.2 µM] (inactive).

Consider `COc1ccc(Nc2ccc(OC)cc2)cc1`, for which the “activation” value is -5.29% [at 79.2 µM] (inactive).

For the compound `O=[N+]([O-])c1nccn1CO[C@@H](CO)[C@H](O)CO`, the “activation” value was -0.273% (inactive).

`CCCCNC(=S)NCCCC`: the “activation” value is -2.2% (inactive).

For `CC(C)Nc1nc(N)nc(Cl)n1`, the “activation” value was 0.406% (inactive).

Consider `CC1(C)C(=O)N(Cl)C(=O)N1Br`, for which the “activation” value is -3.88% (inactive).

Turning to `N#Cc1ccc(C(c2ccc(C#N)cc2)n2cncn2)cc1`, the Potency entry is “inactive”.

Regarding `COc1cc(Cl)ccc1Cl`, the “activation” value was 0.352% [at 79.2 µM] (inactive).

Take `COc1ccc(S(=O)(=O)Nc2nnc(CC(C)C)s2)cc1`: the Potency result is “inactive”.

For the compound `NCCC(O)(P(=O)(O)O)P(=O)(O)O`, the “activation” value is 0.191% (inactive).

As for `CN(C)CC[C@@H](c1ccc(Cl)cc1)c1ccccn1`, the “activation” value was -3.47% (inactive).

As to `Cc1c(C(=O)NCCO)[n+](=O)c2ccccc2n1[O-]`, the “activation” value was 0.437% (inactive).

For the compound `O=C1CCC(C2CCCCC2)CC1`, the “activation” value is -8.51% (inactive).

`CN(C)C(=O)NC1(c2ccccc2)CCN(CCC[C@]2(c3ccc(Cl)c(Cl)c3)CCCN(C(=O)c3ccccc3)C2)CC1`: the “activation” value was -10.3% [at 29.2 µM] (inactive).

For the compound `O=C1CCN(c2ccccc2)N1`, the “activation” value was -9.16% [at 79.2 µM] (inactive).

As for `C=CC(C)(O)CC/C=C(\C)CCC=C(C)C` (stereo not given), the Potency result was “inactive”.
